{
  "source": "ChEMBL document CHEMBL2218924",
  "about": "“A broad activity screen in support of a chemogenomic map for kinase signalling research and drug discovery” (Biochem J, 2013)",
  "data": [
    {"molecular_target": "MAP kinase-activated protein kinase 3 (Homo sapiens) (UniProt Q16644)", "sequence (Q16644 whole entry, looked up)": "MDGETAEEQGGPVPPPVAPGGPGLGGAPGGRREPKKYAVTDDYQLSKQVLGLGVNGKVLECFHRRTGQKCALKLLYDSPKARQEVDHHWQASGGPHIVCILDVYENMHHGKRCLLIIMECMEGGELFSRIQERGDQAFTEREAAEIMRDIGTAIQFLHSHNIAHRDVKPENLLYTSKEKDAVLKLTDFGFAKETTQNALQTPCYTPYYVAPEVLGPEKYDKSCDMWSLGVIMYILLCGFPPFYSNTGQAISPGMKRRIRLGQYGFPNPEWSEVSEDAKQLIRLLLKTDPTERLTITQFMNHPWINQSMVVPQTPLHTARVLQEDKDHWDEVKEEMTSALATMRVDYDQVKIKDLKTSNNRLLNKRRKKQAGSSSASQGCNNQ", "conditions": "at 1 µM", "units": {"residual activity": "%"}, "values": [
      {"smiles": "O=C(O)/C=C/c1cc(Br)c(Br)c(Br)c1Br", "residual activity": 107},
      {"smiles": "Cc1nc2cc3nc(-c4cccs4)cnc3cc2n1C", "residual activity": 114},
      {"smiles": "Cn1c2ccccc2c2c3c(c4c5ccccc5n(CCC#N)c4c21)CNC3=O", "residual activity": 131},
      {"smiles": "CN(C)c1ccc(/C=C2\\C(=O)Nc3ccccc32)cc1", "residual activity": 101},
      {"smiles": "NC(=O)Nc1sc(-c2ccc(F)cc2)cc1C(N)=O", "residual activity": 98},
      {"smiles": "Cn1cnc2cc3c(Nc4cccc(Br)c4)ncnc3cc21", "residual activity": 107},
      {"smiles": "COc1ccc(OC)c2c(=S)c3ccccc3[nH]c12", "residual activity": 100},
      {"smiles": "CN(C)CCCn1cc(C2=C(c3c[nH]c4ccccc34)C(=O)NC2=O)c2ccccc21", "residual activity": 137},
      {"smiles": "COc1ccc(S(=O)(=O)N(CCO)c2ccccc2CN(C)C/C=C/c2ccc(Cl)cc2)cc1", "residual activity": 118},
      {"smiles": "N#C/C(=C1/Nc2ccccc2S1)c1ccnc(NCCc2cccnc2)n1", "residual activity": 99},
      {"smiles": "O=C(O)c1ccc2c3c1cccc3c(=O)n1c3ccccc3nc21", "residual activity": 123},
      {"smiles": "CC(C)c1nn(-c2c(Cl)cccc2Cl)c2nc(Cc3ccc(OCCO)cc3)[nH]c(=O)c12", "residual activity": 101},
      {"smiles": "Nc1ccc2ncnc(NCCc3ccc(Oc4ccccc4)cc3)c2c1", "residual activity": 117},
      {"smiles": "O=C1NC(=O)c2cc(Nc3ccc(F)cc3)c(Nc3ccc(F)cc3)cc21", "residual activity": 90},
      {"smiles": "Nc1nc(Nc2ccc(S(N)(=O)=O)cc2)nn1C(=S)Nc1c(F)cccc1F", "residual activity": 97},
      {"smiles": "CCOc1cc2ncnc(Nc3cccc(Br)c3)c2cc1OCC", "residual activity": 106},
      {"smiles": "CCC(=O)Nc1ccc2ncnc(Nc3cccc(Br)c3)c2c1", "residual activity": 89},
      {"smiles": "Cn1nc2c3c(cccc31)C(=O)c1ccccc1-2", "residual activity": 93},
      {"smiles": "COc1ccc(CNc2nc(N(CCO)CCO)nc3c2ncn3C(C)C)cc1", "residual activity": 110},
      {"smiles": "Cc1cc2ncc(-c3ccccc3)nc2cc1C", "residual activity": 135},
      {"smiles": "O=C(Nc1cccc(Nc2nccc(Nc3cccc(C(F)(F)F)c3)n2)c1)C1CC1", "residual activity": 122},
      {"smiles": "C[C@@H](N)[C@H]1CC[C@H](C(=O)Nc2ccncc2)CC1", "residual activity": 90},
      {"smiles": "COc1cc2ncnc(Nc3ccc(O)c(Br)c3)c2cc1OC", "residual activity": 124},
      {"smiles": "Nc1ncnc2c1cnn2-c1ccccc1", "residual activity": 95},
      {"smiles": "O=C1Nc2ccccc2/C1=C1/Nc2ccccc2/C1=N\\OCCC(O)CO", "note": "(stereo unspecified)", "residual activity": 106},
      {"smiles": "O=C1c2ccccc2-[n+]2ccc3c([nH]c4ccccc43)c21", "residual activity": 115},
      {"smiles": "N#CCCc1ccc2c(c1)-c1[nH]c3ccc([N+](=O)[O-])cc3c1CC(=O)N2", "residual activity": 100},
      {"smiles": "COc1cc2ncnc(Nc3ccc(Oc4ccccc4)cc3)c2cc1OC", "residual activity": 118},
      {"smiles": "Nc1nccc(-c2c(-c3ccc(F)cc3)ncn2C2CCNCC2)n1", "residual activity": 123},
      {"smiles": "Nc1n[nH]c2nnc(-c3c(-c4ccccc4)nn4ccccc34)cc12", "residual activity": 99},
      {"smiles": "O=C1NC(=O)c2c1c1c3ccccc3[nH]c1c1[nH]c3cc(Br)ccc3c21", "residual activity": 87},
      {"smiles": "COc1cc2ncnc(N3CCN(C(=O)Nc4ccc(Oc5ccccc5)cc4)CC3)c2cc1OC", "residual activity": 100},
      {"smiles": "O=C(CCCc1ccc(-c2ccccc2F)cc1)Nc1ccc(O)cc1", "residual activity": 100},
      {"smiles": "Nc1cccc(-c2cc3c(Oc4cccc(O)c4)ncnc3[nH]2)c1", "residual activity": 126},
      {"smiles": "c1ccc(-c2n[nH]cc2-c2ccnc3ccccc23)nc1", "residual activity": 109},
      {"smiles": "CC(=O)O/N=C1\\C(=C2\\C(=O)Nc3cc(Br)ccc32)Nc2ccccc21", "residual activity": 97}
    ]}
  ]
}
